Compounds with a hit are over-represented: about 2.5% of the library has one in this group of screens.
Cruzain inh noDet = inhibitors of Trypanosoma cruzi cruzain without detergent. P25779. 200,000 compounds, 2.3% hits. Potency, µM, usual class: inhibitors. purified cruzain, Z-FR-AMC fluorescence, no detergent; note: nearly all actives have a fitted effect of over 40% in size
Target sequence (P25779 123-467 limits assumed): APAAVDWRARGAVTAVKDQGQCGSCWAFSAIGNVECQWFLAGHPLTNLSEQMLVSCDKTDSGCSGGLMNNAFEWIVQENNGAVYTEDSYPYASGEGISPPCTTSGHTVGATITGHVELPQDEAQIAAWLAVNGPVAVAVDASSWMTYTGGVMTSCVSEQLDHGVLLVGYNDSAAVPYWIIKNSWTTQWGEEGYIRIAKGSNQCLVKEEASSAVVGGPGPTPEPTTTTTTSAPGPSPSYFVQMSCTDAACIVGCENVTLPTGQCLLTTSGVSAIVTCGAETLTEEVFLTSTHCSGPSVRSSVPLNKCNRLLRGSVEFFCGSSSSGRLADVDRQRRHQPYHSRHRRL
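Detergent-free condition (0.00005% Triton X-100) in acetate buffer pH 5.5 with DTT. 1.5 nM enzyme and compound were pre-mixed 15 min, then 2 uM Z-FR-AMC substrate added; reaction progress from fluorescence change between first and third reads (60 s).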
Cruzain Triton = blocks cruzain activity in presence of Triton detergent | purified cruzain, Z-FR-AMC fluorescence, 0.01% Triton | AID 1478 | 200,000 compounds, 0.43% hits | Potency, µM, most hits filed as inhibitors; note: nearly all actives have a fitted effect of over 40% in size
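Z-FR-AMC hydrolysis (2 uM substrate) by cruzain (1.5 nM) monitored kinetically at ex 360/em 450 nm after 15 min room-temperature compound exposure; 0.01% Triton X-100, pH 5.5, 5 mM DTT.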
Large screens that a line does not name were inactive. Calls come from the whole dose curve; as a rule, active = well fitted curve in the direction sought with a large enough effect; inconclusive = small, poorly fitted or top-dose-only effect, or another doubt; inactive = no such curve, though single readings can be large; an effect the other way counts as inactive or inconclusive.

COc1ccc(-c2nc(C(N)=O)c3[nH]c(=O)n(-c4cccc(Cl)c4)c3n2)cc1OC	Cruzain inh noDet inconclusive
CCOc1cc(/C=N/NC(N)=O)ccc1OC(=O)c1ccc(C)cc1	none
CC(=O)Nc1nnc(SCc2ccccc2F)s1	none
COc1cc(/C=N/NC(=O)c2cccc([N+](=O)[O-])c2)ccc1OCc1ccccc1	none
COc1ccc(/C=N/NC(=O)c2cccc([N+](=O)[O-])c2)cc1OC(=O)c1ccc(C)cc1	none
O=C(Nc1nnc(-c2ccccc2SCc2ccccc2F)s1)Nc1ccccc1F	Cruzain inh noDet 3.2µM
Cc1cc2c(cc1S(=O)(=O)CCC(=O)N1CCCCC1C)OCC(=O)N2 (stereo unspecified)	none
CCOc1ccccc1NC(=O)CSc1nc2cc(OC)c(OC)cc2c2nc(CCn3c(C)nc4ccccc43)nn12	none
O=C(CCn1cnc2onc(-c3ccc(F)cc3)c2c1=O)N1CCN(c2cccc(Cl)c2)CC1	none
Cc1c(C)c2cc(Cl)c(O)c(CN(C)C)c2oc1=O	Cruzain inh noDet inconclusive, Cruzain Triton 32µM
COC(=O)c1ccc(C2C=C(c3ccc(Cl)cc3)Nc3nc4ccccc4n32)cc1 (stereo unspecified)	none
O=C(COc1ccccc1-c1ccccc1)N/N=C/c1ccc2ccccc2c1	Cruzain inh noDet 20µM
Cc1cc(C)nc(SCC(=O)N/N=C\C(Br)=C\c2ccccc2)n1	none
COc1ccc(CCNC(=O)c2ccc3c(c2)N(Cc2ccccc2Cl)C(=O)c2ccccc2S3)cc1OC	Cruzain inh noDet inconclusive
C[C@H]1[C@H](C)OC(=O)C[C@H](O)C[C@H](O)C[C@H](O)CC[C@H](O)[C@H](O)CC(=O)C[C@H](O)[C@H](C(=O)O)[C@H](O)C[C@H](O[C@@H]2O[C@@H](C)[C@H](O)[C@@H](N)[C@@H]2O)C=CC=CC=CC=CCCC=CC=C[C@@](C)(O)[C@H]1O	none
COc1ccc(C(=O)Nc2nnc(SCc3cc(=O)n4cccc(C)c4n3)s2)cc1	none
COc1ccc(C)cc1NC(=O)COC(=O)c1ccc(OCc2ccc(Cl)cc2Cl)c(OC)c1	Cruzain inh noDet 25µM
COc1cc(/C=N/NC(N)=O)ccc1OCC(=O)Nc1ccc(C)c(C)c1	none
Cc1ccc(NCC(=O)N/N=C\C(Br)=C\c2ccccc2)cc1	Cruzain inh noDet 13µM
N#Cc1cc([N+](=O)[O-])ccc1Oc1cccc(/C=N/NC(=O)c2cccc(Cl)c2)c1	Cruzain inh noDet 25µM
COc1ccc(Cl)cc1NS(=O)(=O)c1cc(Cl)ccc1OC	none
Cc1ccsc1-c1nc(C(N)=O)c2[nH]c(=O)n(-c3ccc(Cl)cc3)c2n1	Cruzain inh noDet 10µM
Cc1ccc(-c2csc(N(CCc3ccccc3)C(=O)COc3ccccc3)n2)cc1	none
CCOc1cc(/C=N/NC(=O)c2cc(C)[nH]n2)ccc1OC(=O)c1ccc([N+](=O)[O-])cc1	none
CC(=O)Nc1cc(C(=O)NCc2ccc(F)cc2)ccc1Sc1ccc(C)cc1	none
CCN1C(=O)c2ccccc2Sc2ccc(NC(=O)Nc3ccc(Br)c(C)c3)cc21	Cruzain inh noDet 7.9µM
COc1cc(/C=N/NC(N)=S)ccc1OCC(=O)Nc1ccc(C)c(C)c1	Cruzain inh noDet 13µM, Cruzain Triton 16µM
O=C(COc1ccccc1[N+](=O)[O-])N/N=C/c1ccc(O)cc1	none
Cc1c(O)c(CN2CCCCC2)cc2c3c(c(=O)oc12)CCC3	Cruzain inh noDet inconclusive
CCN(CC)c1ccc(/C=N/NS(=O)(=O)c2ccc(C)c([N+](=O)[O-])c2)cc1	none
COc1ccccc1CNS(=O)(=O)c1ccc2c(c1)NC(=O)C(C)C(=O)N2 (stereo unspecified)	none
CN(C)Cc1cc(Cl)c(O)c(CN(C)C)c1	none
COc1ccccc1OCc1nnc(-c2ccccc2)o1	none
CC(C)c1ccc(N2C(=O)CC(Sc3ncn[nH]3)C2=O)cc1 (stereo unspecified)	Cruzain inh noDet 4µM
O=C(NCc1ccc(F)cc1)C1CCN(C(=O)c2ccc(-n3ccc4ccccc43)s2)CC1	none
COc1cc(/C=N/NC(=O)COc2c(C)cc([N+](=O)[O-])cc2C)ccc1OC(=O)c1ccccc1Br	Cruzain inh noDet 10µM
CCN(CC)Cc1c(O)c(Cl)cc2c3c(c(=O)oc12)CCCC3	Cruzain Triton inconclusive
Cc1cccc(C)c1NC(=O)Cn1c(=O)n(Cc2ccc3c(c2)OCO3)c(=O)c2oc3ccccc3c21	none
Cc1ccc(-c2csc(N(Cc3ccccc3)C(=O)COc3ccccc3)n2)cc1	Cruzain inh noDet 7.9µM
COc1ccc(NC(=O)COC(=O)c2ccc(OCc3ccc(Cl)cc3Cl)c(OC)c2)c(OC)c1	Cruzain inh noDet inconclusive
COc1ccccc1Nc1c2c(nc3ccc(NC(=O)c4ccc(N(C)C)cc4)cc13)CCCC2	Cruzain inh noDet inconclusive
Cc1ccc(NCC(=O)N/N=C/c2cc3ccccc3nc2Cl)cc1	Cruzain inh noDet 25µM
COc1ccc(/C=N/NC(=O)CSCc2ccc([N+](=O)[O-])cc2)cc1OC	none
COc1cccc(CNC(=O)c2ccc(CSc3nc4ccncc4n3Cc3cccc(C)c3)cc2)c1	none
CN(C)Cc1c(O)c(Cl)cc2c3c(c(=O)oc12)CCCC3	Cruzain inh noDet 13µM, Cruzain Triton inconclusive
CCOc1cc(/C=N/NC(=O)CNc2ccc(C)cc2)ccc1OC(=O)c1ccccc1	Cruzain inh noDet 10µM
O=C(CN1CCOCC1)N/N=C/c1cc2ccccc2nc1Cl	none
CN(C)C1C(=O)C(C(N)=O)C(=O)C2(O)C(=O)C3C(=O)c4c(O)ccc(Cl)c4C(O)C3CC12 (stereo unspecified)	none
O=C1OC(O)C(C(Cl)Cl)=C1Cl (stereo unspecified)	none
CCOC(=O)C1CCN(c2c(C(=O)c3ccc(C)cc3)cnc3ccc(F)cc23)CC1	none
CC(C)(C)OC(=O)N1CCC(c2c(C(=O)NCCN3CCOCC3)cnn2-c2ccc(F)cc2)CC1	none
O=C(N/N=C/c1cccc([N+](=O)[O-])c1)c1ccc(COc2ccccc2-c2ccccc2)cc1	Cruzain inh noDet 20µM
Cc1cc(C)cc(-n2ccnc2SCC(=O)Nc2cccc3ccccc23)c1	none
O=c1oc2c(CN3CCOCC3)c(O)c(Cl)cc2c2c1CCC2	Cruzain inh noDet inconclusive, Cruzain Triton 25µM
Cc1cc(C)c(NC(=O)CCN2C(=O)c3ccccc3Sc3ncccc32)c(C)c1	none
COc1cccc(C(=O)N/N=C/c2ccc(Oc3ccc([N+](=O)[O-])cn3)c(OC)c2)c1	none
COc1cc(/C=N/NC(=O)COc2c(C)cc([N+](=O)[O-])cc2C)ccc1OC(=O)c1ccccc1	Cruzain inh noDet 25µM
COc1ccc(N2C(=O)CC(Sc3ncn[nH]3)C2=O)c(OC)c1 (stereo unspecified)	Cruzain inh noDet inconclusive
CCN1C(=O)c2ccccc2Sc2ccc(NC(=O)Nc3ccc(C(C)=O)cc3)cc21	none
CCCc1cc(=O)[nH]c2nnc(SCC)n12	none
COc1ccc(/C=N/NC(=O)c2cccc([N+](=O)[O-])c2)cc1OC(=O)c1ccccc1	Cruzain inh noDet 25µM
Cc1ccc2c(c1)-c1onc(C(=O)N(C)c3cccc(C(F)(F)F)c3)c1CO2	Cruzain inh noDet inconclusive
CCOc1ccc(-n2cc(-c3ccccc3)c3c(N4CCC(C)CC4)ncnc32)cc1	none
C[C@]1(O)CC[C@H]2[C@@H]3[C@@H](O)CC4=CC(=O)CC[C@@]4(C)[C@H]3CC[C@]21C	none
CCN(Cc1ccccc1)c1ccc(/C=N/NS(=O)(=O)c2cccc([N+](=O)[O-])c2)cc1	Cruzain inh noDet 25µM
CNC(=O)C1CCC(Cn2c(=O)c3sccc3n(CC(=O)NCc3ccccc3)c2=O)CC1 (stereo unspecified)	none
